Unmarked numbers belong to inactive results.
What was measured:
Test in all cases: CellTox Green cytotoxicity fluorescence relative to DMSO vehicle (fold of vehicle RFU); higher = more cell death (loss of membrane integrity), active = 2 or more
[1] = tested on: CMK
Procedure, shortened: (§1)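 CellTox Green reagent was added when MV4-11, CMK and Kasumi-1 cells were seeded at 4.0 × 10^4 cells per well, and single compounds from the Selleckchem apoptosis library were added at final 0.01, 0.1 and 1 µM in DMSO (vehicle 0.1% DMSO). Fluorescence at Ex 485 nm and Em 520 nm was read after 24, 48 and 72 h at 37 °C, 5% CO2. The reported cytotoxicity corresponds to loss of membrane integrity, given as fold of the DMSO vehicle.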

[2] = tested on: Kasumi-1
Procedure, shortened: as §1

[3] = tested on: MV4-11
Procedure, shortened: as §1

Structure (SMILES) | CellTox Green cytotoxicity fluorescence ([1]; 0.01 µM, 24 h) | CellTox Green cytotoxicity fluorescence ([1]; 0.01 µM, 48 h) | CellTox Green cytotoxicity fluorescence ([1]; 0.01 µM, 72 h) | CellTox Green cytotoxicity fluorescence ([1]; 0.1 µM, 24 h) | CellTox Green cytotoxicity fluorescence ([1]; 0.1 µM, 48 h) | CellTox Green cytotoxicity fluorescence ([1]; 0.1 µM, 72 h) | CellTox Green cytotoxicity fluorescence ([1]; 1 µM, 24 h) | CellTox Green cytotoxicity fluorescence ([1]; 1 µM, 48 h) | CellTox Green cytotoxicity fluorescence ([1]; 1 µM, 72 h) | CellTox Green cytotoxicity fluorescence ([2]; 0.01 µM, 24 h) | CellTox Green cytotoxicity fluorescence ([2]; 0.01 µM, 48 h) | CellTox Green cytotoxicity fluorescence ([2]; 0.01 µM, 72 h) | CellTox Green cytotoxicity fluorescence ([2]; 0.1 µM, 24 h) | CellTox Green cytotoxicity fluorescence ([2]; 0.1 µM, 48 h) | CellTox Green cytotoxicity fluorescence ([2]; 0.1 µM, 72 h) | CellTox Green cytotoxicity fluorescence ([2]; 1 µM, 24 h) | CellTox Green cytotoxicity fluorescence ([2]; 1 µM, 48 h) | CellTox Green cytotoxicity fluorescence ([2]; 1 µM, 72 h) | CellTox Green cytotoxicity fluorescence ([3]; 0.01 µM, 24 h) | CellTox Green cytotoxicity fluorescence ([3]; 0.01 µM, 48 h) | CellTox Green cytotoxicity fluorescence ([3]; 0.1 µM, 24 h) | CellTox Green cytotoxicity fluorescence ([3]; 0.1 µM, 48 h) | CellTox Green cytotoxicity fluorescence ([3]; 0.1 µM, 72 h) | CellTox Green cytotoxicity fluorescence ([3]; 1 µM, 24 h) | CellTox Green cytotoxicity fluorescence ([3]; 1 µM, 48 h) | CellTox Green cytotoxicity fluorescence ([3]; 1 µM, 72 h) | CellTox Green cytotoxicity fluorescence ([3]; 0.01 µM, 72 h)
COc1cccc(-n2c(=O)[nH]c3cc(Cl)n(-c4ccc(-c5cccc(OC)c5O)cc4)c3c2=O)c1 | 0.99 | 0.943 | 1.27 | 0.996 | 0.985 | 0.962 | 0.95 | 0.915 | 0.832 | 0.97 | 0.973 | 1.13 | 0.99 | 0.989 | 0.991 | 0.947 | 0.91 | 0.877 | 0.975 | 0.924 | 0.975 | 0.966 | 0.959 | 1.01 | 1 | 1 | –
Nc1ccccc1NC(=O)c1cnccn1 | 0.987 | 0.99 | 0.976 | 0.967 | 0.987 | 1.02 | 0.965 | 1.02 | 1.11 | 0.967 | 0.96 | 0.904 | 0.988 | 0.995 | 0.988 | 0.932 | 1 | 1.06 | 0.953 | 0.952 | 0.964 | 0.984 | 0.99 | 0.954 | 0.989 | 1.01 | 0.937
CCS(=O)(=O)N1CCN(c2ccc(Nc3ncc(C(N)=O)c(NC4CC4)n3)cc2)CC1 [Cerdulatinib] | 0.961 | 0.986 | 0.983 | 0.961 | 1.07 | 0.888 | 1.13 | 1.64 | 1.34 | 0.959 | 0.983 | 1.01 | 0.98 | 1.06 | 1.07 | 0.928 | 1.08 | 1.15 | – | – | – | – | – | – | – | – | –
C=CC(=O)N1CC(=Cc2ccc([N+](=O)[O-])cc2)C(=O)C(=Cc2ccc([N+](=O)[O-])cc2)C1 | 0.921 | 0.908 | 0.929 | 1.13 | 1.16 | 1.07 | 2.14 (active) | 3.36 (active) | 2.48 (active) | 1.01 | 0.937 | 0.951 | 1.01 | 1.05 | 1.04 | 1.25 | 1.78 | 1.95 | – | – | – | – | – | – | – | – | –
c1ccc2c(CCNc3ccc(Nc4ccncc4)cc3)c[nH]c2c1 [Serdemetan] | 0.966 | 0.966 | 0.987 | 0.95 | 0.971 | 1.05 | 0.925 | 1.67 | 2.28 (active) | 0.983 | 0.933 | 0.904 | 0.969 | 0.964 | 0.955 | 1.01 | 1.45 | 1.77 | 0.97 | 0.948 | 0.929 | 0.918 | 0.946 | 1.21 | 3.08 (active) | 3.17 (active) | 0.953
CN[C@@H](C)C(=O)N[C@H](C(=O)N1CCC[C@H]1C(=O)Nc1snnc1-c1ccccc1)C1CCCCC1 | 0.986 | 0.984 | 0.983 | 1.01 | 1 | 1.02 | 1.01 | 1.02 | 0.959 | 0.983 | 0.949 | 0.94 | 1.01 | 1.03 | 1.07 | 0.988 | 1.04 | 1.1 | – | – | – | – | – | – | – | – | –
COC(=O)[C@H](CCSC)NC(=O)c1ccc(NC[C@@H](N)CS)cc1-c1ccccc1 | 0.934 | 0.924 | 0.941 | 0.896 | 0.897 | 0.941 | 0.938 | 0.978 | 1.04 | 0.974 | 0.922 | 0.926 | 0.932 | 0.927 | 0.924 | 0.941 | 0.973 | 0.997 | 0.942 | 0.936 | 0.947 | 0.943 | 0.932 | 0.927 | 0.931 | 0.944 | 0.953
CN[C@@H](C)C(=O)N[C@H](C(=O)N1CCC[C@H]1c1nc(C(=O)c2ccc(F)cc2)cs1)C1CCCCC1 | 0.96 | 0.958 | 0.993 | 0.965 | 0.981 | 1.03 | 0.964 | 0.991 | 0.981 | 0.997 | 0.955 | 0.955 | 0.998 | 1.02 | 1.04 | 1.03 | 1.1 | 1.17 | 0.99 | 0.973 | 0.975 | 0.99 | 1 | 0.969 | 1.02 | 1.03 | 0.977
C=CC(=O)N1CCC(Oc2cc3c(Nc4ccc(Cl)c(Cl)c4F)ncnc3cc2OC)CC1 [Poziotinib] | 1.02 | 1.01 | 1.02 | 1.03 | 1.02 | 1.02 | 0.999 | 1 | 0.915 | 0.992 | 0.982 | 0.982 | 1.03 | 1.02 | 1.02 | 0.994 | 1 | 1.04 | 0.975 | 0.986 | 1.02 | 1.02 | 1.03 | 1.01 | 1.03 | 1.09 | 0.988
C[C@H]1Oc2cc(cnc2N)-c2c(nn(C)c2C#N)CN(C)C(=O)c2ccc(F)cc21 | 0.989 | 0.966 | 0.982 | 0.951 | 0.957 | 0.948 | 1 | 1.05 | 1.07 | 1.05 | 1.01 | 1.01 | 1.01 | 0.988 | 0.997 | 0.922 | 0.929 | 0.914 | – | – | – | – | – | – | – | – | –
CCOc1cc(C(C)(C)C)ccc1C1=N[C@@](C)(c2ccc(Cl)cc2)[C@@](C)(c2ccc(Cl)cc2)N1C(=O)N1CCN(CCCS(C)(=O)=O)CC1 | 0.987 | 0.993 | 1.01 | 0.995 | 0.996 | 1 | 1.02 | 1.05 | 1.02 | 0.977 | 0.992 | 1.01 | 0.987 | 0.969 | 0.96 | 1.03 | 1.03 | 1.03 | – | – | – | – | – | – | – | – | –
CC(C)CC(NC(=O)C(Cc1ccccc1)CC(O)C(Cc1ccccc1)NC(=O)OC(C)(C)C)C(=O)NC(Cc1ccccc1)C(N)=O (centres undefined) | 1 | 1 | 1.03 | 0.943 | 0.922 | 0.899 | 0.947 | 0.949 | 0.919 | 0.952 | 0.963 | 0.962 | 0.943 | 0.974 | 0.946 | 0.912 | 0.993 | 1 | 0.952 | 0.964 | 0.937 | 0.952 | 0.944 | 0.919 | 0.947 | 0.967 | 0.968
CC(=NNC(=S)N1CCC1)c1ccccn1 | 0.934 | 0.962 | 1.02 | 0.922 | 1.29 | 1.42 | 1.04 | 1.42 | 1.4 | 1.01 | 1.03 | 1.19 | 0.971 | 1.18 | 1.6 | 1.02 | 1.25 | 1.49 | – | – | – | – | – | – | – | – | –
C=CCc1cccc(/C=N/NC(=O)CN2CCN(Cc3ccccc3)CC2)c1O | 0.917 | 0.909 | 0.921 | 0.92 | 0.917 | 0.953 | 0.913 | 0.937 | 1.06 | 1 | 0.934 | 0.93 | 0.918 | 0.918 | 0.918 | 0.916 | 0.914 | 0.892 | – | – | – | – | – | – | – | – | –

From the supplement of paper PMC7595190
